Measurements as given in ChEMBL document CHEMBL3988442, “University of Dundee, Small-Polar-MMV Screening Library” (2021).
Out of some 69,000 compounds screened, about 950 (1.4%) showed an effect of 50% or more. Many of the other results were omitted from the sample, so strong results are more common in it than they were.

Each molecule was assayed on Mycobacterium tuberculosis (assay: Cornell M. t heat shock assay; also: in the data most compounds retested in dose-response had high values).
Assay type: functional, organism-based
Design: dose or concentration left out as unconfirmed

SMILES	Percent Effect
Cl.O=C(c1ccccc1Cl)N1CCN(CCc2ccccn2)CC1	-2.792%
CN1C(=O)CCC12CCCN(C(=O)c1ccncc1F)C2.O=C(O)C(F)(F)F (configuration not stated)	38.17%
N#Cc1cccc(CN2C(=O)C3(CCNCC3)Nc3ccccc32)c1	-29.61%
CC(C)c1nnc2n1CC(CNCc1cccnc1)CC2 (configuration not stated)	-38.13%
O=C(NCC1CC1)[C@@H]1CCO[C@@H]2CCN(CCc3ccccc3)C[C@H]21.O=C(O)C(F)(F)F	-21.47%
CC(C)=CCN1C(=O)[C@H]2CC[C@@H]1CN(C(=O)CCc1n[nH]c(C)c1C)C2	-27.57%
CN(C)Cc1cc(C2CCCCN2S(=O)(=O)Cc2ccccc2)nn1C.Cl (configuration not stated)	-25.85%
Cc1ccc(CN2CCc3c(COCC4CC4)nn(C)c3C2)s1.O=C(O)C(F)(F)F	-29.84%
O=C(O)C(F)(F)F.O=C(O)C(F)(F)F.O=C(O)C(F)(F)F.c1ccc(CN2CCCC3(CCN(Cc4cccs4)C3)C2)nc1 (configuration not stated)	0.0284%
Cc1ccc(CN2Cc3ccccc3O[C@]3(CC[C@H](CO)CC3)C2)o1.Cl	-44.64%
CCCN(Cc1nc2ccccc2[nH]1)Cc1ccccc1OC	67.04%
CN1CCN(C)C2(CCN(Cc3ccsc3)CC2)C1=O.O=C(O)C(F)(F)F	-19.83%
CCC(C)NC(=O)Cn1c(Nc2cc(C)cc(C)c2)nc(C)cc1=O (configuration not stated)	104.5%
CCCc1cc(=O)[nH]c(-n2nc(C3CC3)cc2N)n1	101.7%
Cc1ccc(CNCC(C)Oc2ccccn2)cc1.Cl (configuration not stated)	-12.77%
CNc1cc(C)nc(-c2cc(NC3CCNCC3)nc3[nH]ccc23)n1	-20.27%
Cn1cc(CN2CCC3(CC2)CCN(C(=O)c2cscn2)CC3)cn1.O=C(O)C(F)(F)F	-25.9%
c1ccc(-c2nc3c(c(NCc4n[nH]c5c4CCC5)n2)CCNC3)cc1	105.2%
CNc1ncc(-c2ccc(NC(=O)[C@@H]3CCCCN3)cc2)cn1	-9.316%

SMILES	Percent Effect
Cc1ccc(-c2cn[nH]c2C2CCCN(c3ccnc(C)n3)C2)cc1 (configuration not stated)	19.62%
Cc1cc(N2CCCC2c2nnc3n2CCCCC3)nc(N)n1 (configuration not stated)	-8.114%
O=C1OC2(CCN(C(=O)C3NCCc4[nH]cnc43)CC2)c2ccccc21 (configuration not stated)	26.76%
O=C(O)C(F)(F)F.c1ccc2c(c1)N(CC1CCOC1)CC21CCN(c2cnccn2)CC1 (configuration not stated)	16.03%
CN(CCc1cccc2ccccc12)Cc1nc(N)nc(N(C)C)n1	75.75%
COc1cc(N2C[C@H]3CCC[C@@H](CN(C)C)[C@H]3C2)ncn1.O=C(O)C(F)(F)F	-30.27%
Cc1nc(N)c2ccc(C3CCCN3)nc2n1.Cl (configuration not stated)	-2.129%
CN1CC(=O)N(c2cnn(C)c2)CC12CCN(CC1CC1)C2.O=C(O)C(F)(F)F.O=C(O)C(F)(F)F (configuration not stated)	-40.13%
O=C(C1CC=CC1)N1CCC2(CCN(Cc3ccccn3)C2=O)C1.O=C(O)C(F)(F)F (configuration not stated)	-18.77%
O=C(CC1CCCC1)N1CCC(c2cc3ncccc3c(O)n2)CC1	63.36%
CN(C)c1nc2c(c(N3CCc4c(c(CO)nn4C)C3)n1)CCNC2	-14.09%
COc1cc2cc(C)c(SCCN3CCCCC3)nc2cc1OC.Cl	8.064%
CNC(=O)C1Cn2ccnc2C2(CCN(Cc3cccc(C)n3)CC2)O1.O=C(O)C(F)(F)F (configuration not stated)	-1.384%
CC(C)Oc1cccc(CN2CCC(C(C)N3CCOCC3)CC2)c1 (configuration not stated)	91.46%
c1csc(CN2CCCN(c3ccc(Cn4ccnc4)cn3)CC2)c1	-13.19%
O=C(O)C(F)(F)F.O=C1CC[C@]2(CC[C@@H](NCc3ccsc3)CC2)N1Cc1ccccc1	-7.125%
O=C(c1nn(-c2ccccc2F)cc1O)N1CCCC1	42.43%
Cc1nc(C)c(C(C)NCc2cnc(N3CCOCC3)nc2)s1.Cl (configuration not stated)	-16.16%
COc1ccccc1CN1CCc2c(nc(-c3ccccn3)[nH]c2=O)C1	93.29%

SMILES	Percent Effect
CCOCCCNC(=O)c1cn(C(C)(C)C)c2ncccc12	48.73%
COc1ccccc1CC(=O)N1CCCC(n2nc(C)nc2C)C1 (configuration not stated)	-10.87%
CN(C)[C@@H]1CCN(C(=O)Cc2cccs2)[C@H]1Cc1ccncc1.O=C(O)C(F)(F)F.O=C(O)C(F)(F)F	-5.714%
COCCn1cc2c(n1)C(CNCc1nccs1)OCC2.O=C(O)C(F)(F)F.O=C(O)C(F)(F)F (configuration not stated)	-27.8%
N#Cc1cccc(CN2C[C@@H]3CN(c4ncccn4)C[C@@H]3C2)c1.O=C(O)C(F)(F)F	29.7%
Cc1cc(C)n(CC2CCCN2CCS(=O)(=O)c2ccccc2)n1 (configuration not stated)	25.73%
CCN(CC)c1nc(Nc2cccc(C(C)O)c2)nc2ccccc12 (configuration not stated)	99.47%
CCCc1nc(CNC2(c3nccs3)CCCC2)cs1	94.85%
Cl.N#Cc1cccnc1OC1CCNCC1	-9.035%
Cc1ccc(C2NC(=O)c3cc(C(C)C)sc3N2)cc1 (configuration not stated)	19.82%
CCn1ncc2c1C(COC)N(C(=O)c1cccs1)CC2.O=C(O)C(F)(F)F (configuration not stated)	19.39%
CS(=O)(=O)Cc1ccc(Cl)cc1NCc1ccccc1F	52.35%
O=C(O)C(F)(F)F.O=C(O)C(F)(F)F.O=C1[C@@H]2CCN(Cc3ccoc3)C[C@@H]2OCCN1Cc1cccnc1	-189.5%
Clc1cncc(N2CCCC2c2nnc3n2CCCCC3)n1 (configuration not stated)	-7.126%
CC(C)c1cc(C(=O)NCC2CCCN(C(C)C)C2)n(C)n1.Cl (configuration not stated)	-0.8268%
Cc1nc(-c2ccnc(N3CCNCC3)n2)no1.Cl.Cl	10.1%
OCC1CCCN1c1cc(N2CCC(OC3CCCC3)CC2)ncn1 (configuration not stated)	105.5%
CN(C)CCn1c2c(ccc1=O)CCN(Cc1cnn(C)c1)CC2.O=C(O)C(F)(F)F.O=C(O)C(F)(F)F	10.2%
C[C@H]1CN(Cc2cccc(F)c2)C[C@@]12CCN(CC(=O)N(C)C)C2=O.O=C(O)C(F)(F)F	-2.321%
